N-glyco inh: blocks N-linked glycosylation in D54 reporter cells; D54 ERlucT glycosylation luciferase reporter, 24 h; percent of 100 nM tunicamycin response; reporter increase, % at 12.5 µM; actives 0.23% (n = 360,000); AID 588692;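 active means mean luciferase reporter signal, scaled so untreated is 0 and the glycosylation-blocking control 100, at or above a set limit in every replicate; inconclusive means mean reaches the limit but not every replicate does; inactive means mean below the limit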;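 further: luciferase carries N-glycosylation sites so blocking glycosylation raises the light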
MLL AF4-AF9 inh: inhibitors of human MLL-AF4/AF9 interaction | P42568 | AlphaScreen, biotin-AF4 peptide binding to FLAG-AF9 | inhibition, % at 10 µM | actives 0.47% (n = 350,000) | AID 651704;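 active means every replicate reaching a set inhibition limit, whatever the replicate mean, cut at about 25% in these data; inconclusive means mean inhibition reaches that limit but some replicates miss it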
RAD54 inh: inhibitors of human RAD54 branch migration. Q92698. RAD54 Holliday junction branch migration, FAM/BHQ fluorescence. inhibition, % at 10.4 µM. actives 0.14% (n = 360,000). AID 602329;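 active means mean normalized replicate activity at least 40 and at least half of replicates scoring 40 or more; inconclusive means only one of the two criteria met; inactive means mean below 40 and under half of replicates reaching 40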;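 further: inhibitors cause a drop in the FAM fluorescence signal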
Casp6 inh: blocks human caspase-6 cleavage activity | purified caspase-6, Z-VEID-R110 cleavage fluorescence | P55212 | actives 0.53% (n = 350,000) | inhibition, % at 12.5 µM;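 active means mean inhibition across replicates at least about 35%, with every replicate also reaching that limit, limit read from the data; inconclusive means only one of the two criteria met; inactive means neither criterion met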
Target sequence (P55212 24-179 limits assumed): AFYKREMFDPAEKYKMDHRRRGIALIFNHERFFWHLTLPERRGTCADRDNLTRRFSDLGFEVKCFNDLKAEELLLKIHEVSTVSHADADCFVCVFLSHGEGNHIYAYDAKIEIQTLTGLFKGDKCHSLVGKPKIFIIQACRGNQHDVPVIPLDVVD
Target sequence (P55212 194-293 limits assumed): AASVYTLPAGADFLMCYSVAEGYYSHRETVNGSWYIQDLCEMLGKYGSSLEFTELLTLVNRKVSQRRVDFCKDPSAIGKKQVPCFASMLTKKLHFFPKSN
RAD52 anneal inh: blocks human RAD52 DNA annealing; P43351; recombinant RAD52 DNA annealing, FRET fluorescence; inhibition, % at 18.7 µM; actives 0.46% (n = 360,000); AID 651710;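 active means every replicate showing at least 50% inhibition; inconclusive means mean inhibition at least 50% but not in every replicate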
Target sequence (P43351 whole entry, looked up): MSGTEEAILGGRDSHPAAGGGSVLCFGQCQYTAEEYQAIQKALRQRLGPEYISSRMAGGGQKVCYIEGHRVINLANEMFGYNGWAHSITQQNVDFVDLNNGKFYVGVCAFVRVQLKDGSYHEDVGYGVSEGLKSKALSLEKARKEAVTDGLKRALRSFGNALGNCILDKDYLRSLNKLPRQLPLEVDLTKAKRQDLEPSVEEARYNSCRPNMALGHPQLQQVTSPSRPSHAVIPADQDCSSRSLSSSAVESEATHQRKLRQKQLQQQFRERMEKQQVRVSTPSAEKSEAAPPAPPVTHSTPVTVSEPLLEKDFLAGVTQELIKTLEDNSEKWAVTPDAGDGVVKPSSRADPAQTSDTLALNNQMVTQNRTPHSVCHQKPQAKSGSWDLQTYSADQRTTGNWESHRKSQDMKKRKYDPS
DNA binding: DNA binding artifact in Rad54 counter-screen | shares compounds with RAD54 inh | Acridine orange-DNA displacement, fluorescence polarization, 20 min | AC50, µM (top dose mostly 35 µM) | actives 8% (n = 460) | AID 651673;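 active means signal drop giving an AC50 within twice the top valid tested concentration of each sample, actives reach about 35 µM in these data; inactive means activity opposite to expected, plus the rest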;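 further: polarization loss reports compound binding to salmon sperm DNA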
Large screens that a line does not name were inactive (follow-up assays come after a bar, where shown). In the library only some 1.2% were active in any assay of this set; here they are far more common.

CCN1CCN(C(=S)Nc2ccc3nc(N4CCN(CC)CC4)cc(C)c3c2)CC1	RAD54 inh 62 (no result: MLL AF4-AF9 inh, Casp6 inh, RAD52 anneal inh) | DNA binding inactive
O=c1c2ccccc2oc2ccc(NCCCN3CCOCC3)cc12	RAD54 inh inconclusive | DNA binding inactive
CCOCCCNC(=S)Nc1ccc2nc(N3CCCC3)cc(C)c2c1	RAD54 inh 60 (no result: MLL AF4-AF9 inh, Casp6 inh, RAD52 anneal inh) | DNA binding inactive
O=C(COc1ccc2c(c1)oc(=O)c1ccccc12)NCCCN1CCOCC1	RAD54 inh inconclusive | DNA binding inactive
COc1ccc(-c2ccc3c(c2)S(=O)(=O)c2cccc(C(=O)NCc4ccccc4Cl)c2C3=O)cc1OC	none
CC(=O)c1ccc(Nc2cc(C)nc3c(C)cc(C)cc23)cc1	none (no result: RAD54 inh)
COc1cc2[nH]c3c(=O)n(CCN(C(C)C)C(C)C)cnc3c2cc1OC	RAD54 inh inconclusive (no result: MLL AF4-AF9 inh, Casp6 inh, RAD52 anneal inh) | DNA binding inactive
CN(C)CC(=O)N[C@H]1CC[C@@H](CC(=O)O)O[C@H]1CO	none (no result: N-glyco inh, RAD54 inh)
NS(=O)(=O)c1ccc(-c2ccc(/C=C3\C(=O)Nc4cc(Cl)ccc43)o2)cc1	none
CCn1c(=O)c2cc(C(=O)NCCN(C)C)sc2c2ccccc21	RAD54 inh 53 (no result: Casp6 inh) | DNA binding inactive
COc1ccc(-n2c(-c3ccc(Cl)cc3)c[n+]3c2CCc2ccccc2-3)cc1	none (no result: RAD54 inh)
CCCCN(C)CCNC(=O)c1cc2cc3ccc(OC)cc3nc2o1	RAD54 inh 53 | DNA binding inactive
Cc1c(Cl)ccc(S(=O)(=O)NCCCn2ccnc2)c1Cl	RAD54 inh inconclusive | DNA binding inactive
COc1ccccc1CNC(=O)c1cccs1	RAD54 inh 63 (no result: MLL AF4-AF9 inh, Casp6 inh, RAD52 anneal inh) | DNA binding inactive
COc1cc2nc(N(C)C)nc(N)c2cc1OC	N-glyco inh 48, RAD54 inh 94 (no result: MLL AF4-AF9 inh, Casp6 inh, RAD52 anneal inh) | DNA binding inactive
CCCC(c1nnnn1Cc1ccc(OC)cc1)N1CCN(c2ccccc2)CC1 (centres undefined)	RAD54 inh inconclusive (no result: MLL AF4-AF9 inh, Casp6 inh, RAD52 anneal inh) | DNA binding inactive
CN(C)CCCNC(=O)C[C@H]1C[C@H](C(=O)N2CCCCC2)[C@@]2(C)c3[nH]c4cc(-c5ccco5)ccc4c3CCN2C1=O	none
COc1cccc(-c2nc(N3CCN(Cc4ccccc4)CC3)c3ccccc3n2)c1O	RAD54 inh 64 | DNA binding inactive
C[C@@H]1CN([C@@H](C)CO)C(=O)Cc2cc(NC(=O)Cn3cnnn3)ccc2O[C@@H]1CN(C)Cc1ccc(Cl)c(Cl)c1	none (no result: N-glyco inh)
Cc1noc(C)c1S(=O)(=O)Nc1ccc2c(c1)C(=O)N([C@H](C)CO)C[C@H](C)[C@@H](CN(C)C(=O)CCCN(C)C)OCCCC[C@H](C)O2	none (no result: N-glyco inh, MLL AF4-AF9 inh, Casp6 inh, RAD52 anneal inh)
CS(=O)(=O)Nc1ccc2c(c1)[C@@H]1C[C@@H](CC(=O)N3CCCCC3)O[C@@H](CO)[C@@H]1O2	none (no result: N-glyco inh, MLL AF4-AF9 inh, Casp6 inh, RAD52 anneal inh)
CN(C)CCOc1nc(-c2ccccc2)nc2c1oc1ccccc12	N-glyco inh 114, RAD54 inh 81 (no result: MLL AF4-AF9 inh, Casp6 inh, RAD52 anneal inh) | DNA binding inactive
CCN(CC)CCCNC(=O)C1CCN(c2ncnc3c2sc2cccc(F)c23)CC1	RAD54 inh 53 | DNA binding inactive
COc1ccc(N/C(N)=N/c2nc(C)cc(C)n2)cc1	none
CCN(CC)CCNC(=O)c1cc2cc3ccc(OC)cc3nc2o1	RAD54 inh 50 | DNA binding inactive
O=C(Nc1ccc(F)cc1F)C1CCN(c2ncnc3c2sc2cccc(F)c23)CC1	none
Oc1ccc(/C=N/Nc2ccnc3cc(Cl)ccc23)c(O)c1O	none
CC(=O)Nc1ccc2cc3ccc(NC(C)=O)cc3nc2c1	N-glyco inh 36, RAD54 inh 51 | DNA binding inactive
Cc1noc(C)c1NC(=O)N[C@H]1CC[C@H](CCNC(=O)C2CCOCC2)O[C@H]1CO	none (no result: N-glyco inh)
CCCN(CCC)CCCNC(=O)c1cc2c(=O)[nH]c3ccccc3c2s1	RAD54 inh 51 | DNA binding inactive
COc1ccc(-c2nn(-c3ccccc3)cc2/C=C2/SC(=S)N(CCC(=O)O)C2=O)c(C)c1	none
C/C(Cn1ncc(N2CCOCC2)c(Cl)c1=O)=N\O	none
CC=Cc1ccc2n(c1=O)C[C@H]1[C@H](CO)[C@@H](C(=O)NCc3ccccn3)N(CCC)[C@@H]21 (mixture of isomers)	none (no result: N-glyco inh, MLL AF4-AF9 inh, RAD54 inh)
COCCNC(=O)C[C@H]1C[C@@H]2c3cc(NC(=O)C4CCC4)ccc3O[C@@H]2[C@H](CO)O1	none (no result: N-glyco inh)
CC(C)C[C@@H]1CN=C(N)N1C[C@@H]1CCCN1C[C@H](C)N1C[C@@H](Cc2ccccc2)N(CCc2ccc(Cl)c(Cl)c2)C1=N	none (no result: MLL AF4-AF9 inh, Casp6 inh, RAD52 anneal inh)
COc1ccc(Nc2c3c(nc4ccc(C)cc24)CCC3)cc1	RAD54 inh 54 (no result: Casp6 inh) | DNA binding inactive
Cc1cc(C)c2nc(C)cc(Nc3ccc(C(=O)NCCO)cc3)c2c1	RAD54 inh 50 | DNA binding inactive
c1ccc(CN2CCC(N3CCC(N4CCCCCC4)CC3)CC2)cc1	none (no result: MLL AF4-AF9 inh)
O=c1c2ccccc2oc2cc(NCCCN3CCOCC3)ccc12	RAD54 inh 66 | DNA binding inactive
Cc1ccc(-c2nc(N3CCN(C)CC3)c3ccccc3n2)cc1	RAD54 inh 57 | DNA binding inactive
O=C(NCc1cccs1)C1Cc2c(-c3ccc(Cl)cc3)ccnc2O1 (centres undefined)	none
Cc1ccc2nc3c(c(Nc4ccc5c(c4)OCCO5)c2c1)CCC3	RAD54 inh 61 | DNA binding inactive
O=C(CN1CCCC1)Nc1ccc(-c2nc3cc(NC(=O)CN4CCCC4)ccc3o2)cc1	RAD54 inh inconclusive (no result: MLL AF4-AF9 inh, Casp6 inh, RAD52 anneal inh) | DNA binding inactive
CCn1cc(C(=O)NCCN(C)C)c(=O)c2cc(F)c(N3CCN(C)CC3)cc21	RAD54 inh 59 | DNA binding inactive
CCN(CC)CCN(C(=O)c1ccc2ncsc2c1)c1nc2cc3c(cc2s1)OCO3	RAD54 inh inconclusive | DNA binding inactive
CN1CCN(c2nc(-c3ccc(C(C)(C)C)cc3)nc3ccccc23)CC1	none
CO[C@H]1CN(C)C(=O)c2cc(NC(=O)Nc3cccc(F)c3)ccc2OC[C@@H](C)N(C(C)=O)C[C@H]1C	none (no result: N-glyco inh)
Cc1cc(C)cc(N=Cc2ccc([N+](=O)[O-])s2)c1	none (no result: MLL AF4-AF9 inh, RAD54 inh, Casp6 inh, RAD52 anneal inh)
CN1CCCC1CCNc1ccc2c(=O)c3ccccc3oc2c1 (centres undefined)	RAD54 inh 92 | DNA binding inactive
COc1ccc2nc(N3C(=O)C(O)=C(C(=O)c4ccco4)C3c3ccc(C)o3)sc2c1 (centres undefined)	none (no result: RAD54 inh)
COc1ccc(N2C(=O)CSC23CCCCC3)cc1	RAD54 inh inconclusive (no result: MLL AF4-AF9 inh, Casp6 inh, RAD52 anneal inh) | DNA binding inactive
C[C@H](CO)N1C[C@H](C)[C@@H](CN(C)Cc2ccc(C(F)(F)F)cc2)Oc2c(NS(C)(=O)=O)cccc2C1=O	none (no result: N-glyco inh, MLL AF4-AF9 inh, Casp6 inh)
C[C@@H]1CCCCO[C@H](CN(C)Cc2ccncc2)[C@@H](C)CN([C@H](C)CO)C(=O)c2cc(NC(=O)CCC(F)(F)F)ccc2O1	none (no result: N-glyco inh)
CC(C)(C)c1ccc(C(=O)N/C(=C\c2ccco2)C(=O)O)cc1	none (no result: RAD54 inh)
COc1cc(/C=C/C(=O)Nc2ccc(C)cc2)cc(OC)c1OC	none (no result: MLL AF4-AF9 inh, RAD54 inh, Casp6 inh, RAD52 anneal inh)
C=CCN1C(=O)N(CC=C)c2cccc3cccc1c23	none
Nc1ccc(-c2nc3c(ccc4ccccc43)[nH]2)cc1	RAD54 inh 50 | DNA binding inactive
COc1ccccc1CNC(=O)Nc1cccs1	none (no result: MLL AF4-AF9 inh, Casp6 inh, RAD52 anneal inh)
COc1ccc(CN(C)C[C@H]2OCCCC[C@@H](C)Oc3ccc(NS(=O)(=O)c4ccc(OC)cc4)cc3C(=O)N([C@H](C)CO)C[C@@H]2C)cc1	none (no result: N-glyco inh, MLL AF4-AF9 inh, Casp6 inh, RAD52 anneal inh)

Source: PubChem BioAssay (Broad Institute)
